Screening data (PubChem)
TDP1 cell noCPT: qHTS for Inhibitors of human tyrosyl-DNA phosphodiesterase 1 (TDP1): qHTS in cells in absence of CPT | DT40 Tdp1-/- hTDP1 cells, no CPT, ATP luminescence, 48 h | 420,000 tested, 15% active | AID 686978, 2013 | Potency, µM (titrated, usually from 46.2 µM), actives largely listed as inhibitors; note: nearly all actives have a fitted effect of over 55% in size
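Growth of hTDP1-complemented DT40 Tdp1-knockout cells is measured by ATP luminescence after at least 48 hr compound exposure at 37 °C, with DMSO substituting for the 20 nM CPT used in the parallel screen.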
HT1080NT lethal: kills 2HG-producing HT-1080-NT fibrosarcoma cells | HT-1080-NT fibrosarcoma viability, CellTiter-Glo ATP luminescence, 48 h | Potency, µM (top dose mostly 46.1 µM), actives largely listed as cytotoxic | 360,000 tested, 1.6% active | AID 686970;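 note: NT is the 2HG producing partner of a matched IDH1 knockdown line; nearly all actives have a fitted effect of over 55% in size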
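Compounds were tested in concentration-response format on HT-1080-NT cells for 48 hours at 37 degrees C. Cell viability came from CellTiter-Glo luminescence; curves were classified by r2, response magnitude and activity.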
TGFb inhibitor: inhibitors of TGF-b signaling. HepG2 CAGA-GFP TGF-b/SMAD3 reporter, GFP fluorescence, 18 h; TGF-beta stimulated, 500 pg/mL final. Potency, µM (titrated, usually from 46.1 µM), actives largely listed as inhibitors. 410,000 tested, 1.2% active; note: nearly all actives have a fitted effect of over 65% in size
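First, reporter cells (HEPG2 CAGA-GFP) rested 2 h at 37 degrees C. Next, compounds were pinned in and TGF-beta added to 500 pg/mL final. After 18 h, GFP was imaged per cell and summed per well.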
DT40 TDP1 CPT: growth inhibition of DT40 Tdp1-/-;hTDP1 cells with camptothecin (screen for TDP1 inhibitors); Potency, µM (titrated, usually from 46.2 µM), hits mostly inhibitors; chicken DT40 Tdp1-/-;hTDP1 cells + 20 nM CPT, ATP luminescence, 48 h; AID 686979; 420,000 tested, 12% active; note: nearly all actives have a fitted effect of over 55% in size
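Chicken DT40 Tdp1-/- cells stably complemented with human TDP1 were seeded at 400 cells/well in medium containing 20 nM camptothecin, exposed to pin-transferred compounds, and grown at 37 °C for at least 48 hr. Viability was read as ATP luminescence.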
HT1080 IDH1KD tx: toxicity to HT-1080 IDH1 knockdown cells (counter line); Potency, µM (titrated, usually from 46.1 µM), hits mostly cytotoxic; 360,000 tested, 2% active; HT-1080 IDH1 knockdown viability, ATP luminescence, 48 h
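In this qHTS, HT-1080 cells depleted of IDH1 are exposed for 48 h at 37 °C to compound titrations. Toxicity is scored from CellTiter-Glo luminescence, with DMSO as full viability and medium alone as none.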
HepG2 tox-1: counter-screen for TGF-b inhibitors: cytotoxicity in HepG2 cells; HepG2 CAGA-GFP viability, ATP luminescence, 18 h; Potency, µM (series often up to 46.1 µM), hits mostly cytotoxic; 410,000 tested, 0.76% active; AID 588856
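CellTiter-Glo luminescence gave cytotoxicity after 18 hours at 37 degrees C. The cells were HepG2 CAGA-GFP in 1% FBS DMEM, stimulated with 500 pg/mL TGF-beta after compound addition. %Activity was normalised to no-cell wells (complete cell-killing) and DMSO (no toxicity), and curves were fitted and classified.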
TGFb CAGA inh: confirmation of TGF-b signaling inhibitors in HepG2 reporter cells. shares compounds with TGFb inhibitor. HepG2 CAGA-GFP TGF-b reporter, GFP fluorescence, 18 h; cells stimulated with TGF-beta, 500 pg/mL. Potency, µM (doses to about 46.1 µM), usual class: inhibitors. 1,600 tested, 63% active; note: nearly all actives have a fitted effect of over 65% in size
HepG2 tox-2: counter-screen for TGF-b inhibitors: cytotoxicity in HepG2 cells; shares compounds with TGFb inhibitor; 1,600 tested, 27% active; Potency, µM (top dose mostly 46.1 µM), most hits filed as inhibitors; HepG2 CAGA-GFP viability, ATP luminescence, 18 h; cells stimulated with TGF-beta, 500 pg/mL; note: nearly all actives have a fitted effect of over 70% in size
TGFb CCL64 inh: TGF-b inhibition, CCL64 orthogonal assay | shares compounds with TGFb inhibitor | CCL64 CAGA-GFP reporter, TGF-b stimulated, GFP fluorescence, 18 h | Potency, µM (titrated, usually from 46.1 µM), usual class: inhibitors | 1,600 tested, 41% active; note: nearly all actives have a fitted effect of over 65% in size
TGFb COP inh: TGF-b inhibition validated with COP promoter; shares compounds with TGFb inhibitor; HepG2 COP-GFP TGF-b reporter, GFP fluorescence, 18 h; cells stimulated by added recombinant TGF-beta; Potency, µM (series often up to 46.1 µM), usual class: inhibitors; 1,600 tested, 3% active; AID 720537; note: nearly all actives have a fitted effect of over 70% in size
Large screens that a line does not name were inactive (follow-up assays come after a bar, where shown). An excerpt weighted towards active compounds, which were near 17% of everything screened. Calls come from the whole dose curve; as a rule, active = well fitted curve in the direction sought with a large enough effect; inconclusive = small, poorly fitted or top-dose-only effect, or another doubt; inactive = no such curve, though single readings can be large; an effect the other way counts as inactive or inconclusive.

Cc1ccc(CNS(=O)(=O)c2ccc(CN3C(=O)c4cccnc4C3=O)s2)o1	none
OC[C@H]1O[C@H](c2nc(-c3nc(-c4cccs4)no3)cs2)C[C@@H]1O	none
O=C(c1cc(-n2cnnc2)ccc1Cl)N1CCN(c2nc(-c3ccccc3)cs2)CC1	TDP1 cell noCPT 23µM, HT1080NT lethal inconclusive, TGFb inhibitor 11µM, DT40 TDP1 CPT 16µM, HT1080 IDH1KD tx inconclusive | TGFb CAGA inh 8.2µM | HepG2 tox-2 inactive | TGFb CCL64 inh inconclusive | TGFb COP inh inactive
N#Cc1ccccc1OCC(=O)NNC(=O)CCC1CCCC1	none
CC(=O)Nc1cccc(OCC(O)Cn2cnc3ccccc32)c1 (stereo unspecified)	none
COc1ccc(-c2csc(NC(C)c3nc4cc(C(F)(F)F)ccc4n3CCOCCO)n2)cc1 (stereo unspecified)	TDP1 cell noCPT 18µM, TGFb inhibitor 13µM, DT40 TDP1 CPT 16µM, HT1080 IDH1KD tx inconclusive | TGFb CAGA inh 23µM | HepG2 tox-2 inconclusive | TGFb CCL64 inh inconclusive | TGFb COP inh inactive
CN(CC(=O)Nc1cccc(F)c1)C(=O)c1cccc(S(=O)(=O)N2CC3(C)CC2CC(C)(C)C3)c1 (stereo unspecified)	TDP1 cell noCPT inconclusive, TGFb inhibitor 11µM, DT40 TDP1 CPT inconclusive | TGFb CAGA inh 16µM | HepG2 tox-2 inactive | TGFb CCL64 inh inconclusive | TGFb COP inh inactive
Cc1cc(C)c2c(=O)[nH][nH]c2n1	DT40 TDP1 CPT inconclusive
COc1ccc(-c2c/c(=N\c3nc(-c4ccccc4)c(C)s3)c3ccccc3o2)cc1O	TDP1 cell noCPT 4.1µM, HT1080NT lethal 5.8µM, TGFb inhibitor 8.9µM, DT40 TDP1 CPT 5.8µM, HT1080 IDH1KD tx 5.8µM | TGFb CAGA inh 8.2µM | HepG2 tox-2 inconclusive | TGFb CCL64 inh 4.1µM | TGFb COP inh inactive
Cc1ccc2nc(-c3ccccn3)c(Nc3ccccc3C)n2c1	TDP1 cell noCPT 10µM, HT1080NT lethal 13µM, TGFb inhibitor 3.2µM, DT40 TDP1 CPT 16µM, HT1080 IDH1KD tx 13µM | TGFb CAGA inh 8.2µM | HepG2 tox-2 inconclusive | TGFb CCL64 inh inconclusive | TGFb COP inh inactive
CC(=O)c1cccc(S(=O)(=O)N(Cc2cc3cc4c(cc3[nH]c2=O)OCCO4)CC2CCCO2)c1 (stereo unspecified)	TDP1 cell noCPT inconclusive, DT40 TDP1 CPT inconclusive
Cc1cn(C2CC(OC(=O)C(C)C)C(CO)O2)c(=O)[nH]c1=O (stereo unspecified)	none
O=C(Cc1cccc(NC(=O)C2CCCN(C(=O)C3CCCCC3)C2)c1)Nc1cccc(C(=O)N2CCCC2)c1 (stereo unspecified)	TGFb inhibitor inconclusive | TGFb CAGA inh inconclusive | HepG2 tox-2 inactive | TGFb CCL64 inh inactive | TGFb COP inh inactive
CCN(CC)c1ccc(/C=N/N2C(=O)c3ccccc3C2=O)c(O)c1	none
Cc1c(OCC(=O)N[C@H](C(=O)O)c2ccccc2)ccc2c3c(c(=O)oc12)CCCC3	none
COc1cccc2cc(-c3nc4ccccc4[nH]3)c(=O)oc12	TDP1 cell noCPT inconclusive
Cc1cc(C)cc(C(=O)C[n+]2cccc(Br)c2)c1	none (no result: HT1080NT lethal, HT1080 IDH1KD tx)
CC(C)(C)c1ccccc1NC(=O)CN1C(=O)NC(Cc2ccccc2)C1=O (stereo unspecified)	none
CCN(CC)C(=O)[C@H]1CC(CC(=O)NCc2cccc(C(F)(F)F)c2)C(=O)N2CCc3c([nH]c4ccc(OC)cc34)[C@]12C (stereo partly specified)	TDP1 cell noCPT 15µM, TGFb inhibitor 8.9µM, DT40 TDP1 CPT 16µM | TGFb CAGA inh 33µM | HepG2 tox-2 inactive | TGFb CCL64 inh inconclusive | TGFb COP inh inactive
Cc1c(C(=O)N/N=C/c2ccc(N(C)C)cc2)[nH]c2ccc(Cl)cc12	TDP1 cell noCPT 5.8µM, HT1080NT lethal 5.8µM, TGFb inhibitor 4.5µM, DT40 TDP1 CPT 5.8µM, HT1080 IDH1KD tx inconclusive | TGFb CAGA inh 2.3µM | HepG2 tox-2 inactive | TGFb CCL64 inh inconclusive | TGFb COP inh inactive
O=C(N/N=C/c1ccc2c(c1)OCO2)c1cc(-c2ccccc2Cl)nc2ccccc12	TGFb inhibitor inconclusive | TGFb CAGA inh inactive | HepG2 tox-2 inactive | TGFb CCL64 inh inactive | TGFb COP inh inactive
COc1ccc2[nH]c3c(c2c1)CCN1C(=O)C(CC(=O)NCCC2=CCCCC2)C[C@H](C(=O)N2CCCCC2)[C@@]31C (stereo partly specified)	TDP1 cell noCPT 18µM, TGFb inhibitor 7.9µM, DT40 TDP1 CPT 23µM | TGFb CAGA inh inconclusive | HepG2 tox-2 inactive | TGFb CCL64 inh inactive | TGFb COP inh inactive
O=C(Oc1ccc(Cl)c2cccnc12)c1cccnc1	TDP1 cell noCPT inconclusive, HT1080NT lethal inconclusive, TGFb inhibitor 10µM, DT40 TDP1 CPT inconclusive, HT1080 IDH1KD tx inconclusive | TGFb CAGA inh inactive | HepG2 tox-2 inactive | TGFb CCL64 inh inconclusive | TGFb COP inh inactive
CC(=O)Nc1ccccc1NC(=O)c1cc(C)ccc1C	none
